Assay results taken from PubChem BioAssay (NCATS).
Inconclusive results are not listed. Active and inactive are the calls of the source. Calls come from the whole dose curve; as a rule, active = well fitted curve in either direction with a large enough effect (not every such curve was filed as active); inconclusive = small, poorly fitted or top-dose-only effect, or another doubt; inactive = flat fitted curve, though single readings scatter.

Assay: AP1 Signaling Pathway (AID 357);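 note: ME-180 reporter cells stimulated with EGF at its EC50 level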
Conditions: ME-180 (cervical carcinoma) AP-1-bla reporter, EGF-induced, beta-lactamase ratio, 5 h; at 17.2 µM (top of the series) unless noted
In short: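 In this screen, ME-180 cells in Opti-MEM with 0.5% dialyzed FBS received EC50 EGF and compound titrations for 5 h. AP-1 reporter beta-lactamase was detected via CCF4 ratio, giving AC50 for positive and negative modulators.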
% is set by controls: 0 for no effect and ±100 for the full control effect.

Activity change, negative = inhibition, inactive:
CCc1ccc(-c2cn3nc(C)c(C)nc3n2)cc1 0.521%, CCCSc1nnc(NC(=O)Nc2ccc(F)cc2)s1 -11.2%, Cc1nc(N2CCN(C(=O)c3ccc(Cl)cc3)CC2)c(C#N)c2c1COC(C)(C)C2 -10%, CCOC(=O)c1[nH]c2ccc(OC)cc2c1NC(=O)CCN1CCC(C)CC1 8.62%, COc1ccc(OC)c2c(N)c(C#N)c(C(F)(F)C(F)(F)F)nc12 5.08%, CCC(=O)Nc1c(C#N)c2nc3ccccc3nc2n1C1CCCCC1 -0.0903%, N=c1c(C(=O)NCc2ccccc2)cc2c(=O)n3ccccc3nc2n1Cc1ccco1 -5.29%, CC(C)OCCCn1c(=N)c(C(N)=S)cc2c(=O)n3ccccc3nc21 -4.52%, CNc1oc(-c2ccccc2Cl)nc1C#N -4.94%, CCCCn1cnc2c(c1=O)c1nc3ccccc3nc1n2Cc1ccc2c(c1)OCO2 29.8%, Cc1c(/C(O)=C2\C(=O)C(=O)N(CCCN(C)C)C2c2ccccc2)cnn1-c1ccccc1 (centres undefined) -3.19%, CCCN(CCC)c1nc2ccccc2nc1C(C#N)C(=O)OC(C)COC (centres undefined) -15.4%, COc1nc(N(C)S(=O)(=O)c2ccc(C)cc2)nc(C)c1Cl -2.26%, CCSc1nnc(NC(=O)NC(CC)(C(F)(F)F)C(F)(F)F)s1 -15.5%, CCCCCNC(=O)c1c(N)n(/N=C/c2ccco2)c2nc3ccccc3nc12 20.3%, Cc1nc(Sc2cccn2C)c(C(F)(F)F)c(=O)[nH]1 -5.32%, CCCCCCc1cc2cc(-c3nnc(-c4ccccc4O)o3)c(=O)oc2cc1O -3.45%, COc1ccc(-n2c(SCC(N)=O)nc3sc4c(c3c2=O)CCN(C)C4)cc1 -7.72%, Cc1nnc2c(NC(C)C)nc3ccccc3n12 14.9%, CCc1cc(=O)oc2c(CN3CCCC3)c(O)c(Cl)cc12 12.3%, O=C(c1ccc(=O)oc1)N1CCOCC1 17.3%, CCOCCSc1nc2c(c(=O)[nH]c(=O)n2C)n1CCCc1ccccc1 3.98%, Cc1ccccc1C(=O)c1ccc2c(c1)n(C)c(=O)n2C 4.88%, CCOc1ccc(S(=O)(=O)NC(C)(C)C)cc1-c1nc2c(C(C)(C)C)nn(C)c2c(=O)[nH]1 -8.82%, CCCc1cc(=O)oc2c(CN3CCN(C)CC3)c(O)c(Cl)cc12 -0.941%, CCc1nc(N2CCCC2)c(C#N)c2c1CCCC2 -16.4%, c1ccc2c(c1)NC(c1ccncc1)n1c-2nc2ccccc21 (centres undefined) -17.1%, COC(=O)c1[nH]c2cc(OC)ccc2c1NC(=O)CCN1CCCC(C)(C)C1 -14.5%, CCOC(=O)c1sc2c(c1C)c(=O)c(C(=O)OCC)cn2CC -9.16%, CCC1(C)Cc2c(sc3c2c(=O)n(C)c2nnc(SCc4ccc5c(c4)OCO5)n32)CO1 (centres undefined) 11.8%, COc1ccc(/C(O)=C2\C(=O)C(=O)N(c3cc(C)on3)C2c2ccccc2OC)cc1 (centres undefined) -12.4%, COCCNC(=O)c1c(N)n(/N=C/c2cccs2)c2nc3ccccc3nc12 -0.395%, Cc1cccn2c(=O)c(/C=C(\C#N)S(=O)(=O)c3ccccc3)c(N3CCN(C)CC3)nc12 -0.352%, COc1ccc(C2=Nn3c(nnc3-c3ccccn3)SC2)cc1OC -18.1%, CCCN(CCC)C(=O)CC(c1ccc(F)cc1)c1ccco1 (centres undefined) 13%, N#CC(C#N)C(c1ccsc1)c1c(-c2ccccc2)[nH][nH]c1=O (centres undefined) -20.2%, CC(C)Oc1ccc(C(=O)CCN2CCCCC2)cc1 -9.61%, COc1cccc(/C(O)=C2/C(=O)C(=O)N(CCCN(C)C)C2c2cccc(Cl)c2)c1 (centres undefined) 5.09%, CCN1CCN(c2nc3c(C)cccn3c(=O)c2/C=C(\C#N)S(=O)(=O)c2ccccc2)CC1 -5.82%
